Tests used:
Conditions in all cases: concentration: 1 μM,replicates: in singlicate; n = 1
[1] = tested on: MAPKAPK5
[2] = tested on: MARK1
[3] = tested on: MARK2
[4] = tested on: MARK3
[5] = tested on: MARK4
[6] = tested on: MAST1
[7] = tested on: T1, MEK1
T1 construct: gene MAP2K1

[8] = tested on: T2, MEK2
T2 construct: gene MAP2K2

[9] = tested on: T3, MEK3
T3 construct: gene MAP2K3

[10] = tested on: T4, MEK4
T4 construct: gene MAP2K4

[11] = tested on: T5, MEK5
T5 construct: gene MAP2K5

[12] = tested on: T6, MEK6
T6 construct: gene MAP2K6

[13] = tested on: MELK
[14] = tested on: MERTK
[15] = tested on: MET
[16] = tested on: T7, MINK
T7 construct: gene MINK1

[17] = tested on: MKK7
[18] = tested on: MKNK1
[19] = tested on: MKNK2
[20] = tested on: T8, MLCK
T8 construct: gene MYLK3
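Note: KINOMEscan kinase panel screen.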

Structure (SMILES)	%Inh [1]	%Inh [2]	%Inh [3]	%Inh [4]	%Inh [5]	%Inh [6]	%Inh [7]	%Inh [8]	%Inh [9]	%Inh [10]	%Inh [11]	%Inh [12]	%Inh [13]	%Inh [14]	%Inh [15]	%Inh [16]	%Inh [17]	%Inh [18]	%Inh [19]	%Inh [20]
Cc1cccc(-c2nc(Nc3ccncc3)c3sccc3n2)n1 [GW869641]	9%	23%	34%	20%	30%	23%	25%	20%	32%	35%	58%	10%	36%	0%	28%	77%	16%	0%	0%	10%
CS(=O)c1ccc(-c2coc3ccc(-c4n[nH]c(=O)o4)cc23)cc1 (stereo not shown)	11%	15%	23%	0%	22%	6%	17%	18%	25%	43%	17%	0%	0%	0%	22%	7%	1%	9%	11%	32%
CCCC(=O)Nc1n[nH]c2ncccc12 [SB-601436]	5%	0%	0%	0%	0%	0%	0%	13%	21%	14%	0%	0%	0%	5%	0%	0%	0%	0%	11%	0%
Nc1nccc(-c2ccc3c(N)n[nH]c3c2)n1 [GSK1034945]	0%	0%	0%	0%	7%	0%	0%	0%	0%	8%	38%	0%	24%	16%	0%	47%	0%	11%	86%	96.1%
CN(c1ccc2c(c1)nc(NCc1ccc(F)cc1)n2C)c1ccnc(Nc2ccc(CS(C)(=O)=O)cc2)n1.Cl [GW813244]	0%	0%	0%	0%	8%	19%	14%	37%	27%	40%	97.9%	11%	13%	77%	45%	9%	4%	0%	0%	0%
O=c1[nH]cc(-c2ccc(O)cc2)c2sc(-c3ccncc3)cc12 [GSK1033723]	0%	0%	0%	0%	1%	0%	0%	0%	0%	0%	37%	0%	0%	0%	0%	0%	0%	12%	26%	40%
CN1CCN(CCNc2nc3cc(Oc4ccc(NC(=O)Nc5cc(C(F)(F)F)ccc5F)cc4)ccc3[nH]2)CC1.Cl.Cl [GW768504]	0%	19%	0%	12%	32%	7%	0%	31%	0%	0%	2%	12%	0%	85%	6%	0%	0%	24%	26%	0%
O=C(Nc1n[nH]c2cc(-c3ccco3)ccc12)C1CC1 [SB-737447]	12%	12%	39%	42%	0%	30%	0%	0%	30%	18%	76%	0%	0%	0%	0%	63%	0%	0%	39%	78%
C[C@@H](Oc1cc(-n2cnc3ccc(-c4ccncc4)cc32)sc1C(N)=O)c1ccccc1Cl [GSK483724]	0%	8%	0%	0%	20%	0%	49%	0%	34%	37%	78%	0%	0%	35%	9%	23%	56%	0%	7%	32%
OCCn1cc(-c2cnc3nnn(Cc4ccc5ncccc5c4)c3n2)cn1	0%	0%	0%	0%	0%	0%	0%	0%	0%	0%	0%	0%	32%	0%	79%	0%	0%	0%	0%	13%
COC(=O)Nc1nc2cc(Oc3ccc(NC(=O)Nc4cc(C(F)(F)F)ccc4Cl)cc3)ccc2[nH]1.Cl [GW697465]	0%	0%	0%	0%	0%	14%	25%	0%	0%	4%	78%	0%	0%	96.3%	84%	0%	0%	51%	92.8%	0%
Cc1ccc(CC(=O)N2CCc3cc(-c4cn(C)c5ncnc(N)c45)ccc32)cc1 [GSK2634758]	0%	2%	0%	0%	12%	8%	0%	0%	0%	22%	99.9%	0%	7%	27%	86%	6%	18%	0%	52%	12%
NC(=O)Nc1sc(-c2ccc(F)cc2)cc1C(N)=O [GW789449]	0%	0%	8%	0%	1%	46%	30%	40%	83%	24%	89%	21%	12%	10%	12%	60%	0%	8%	0%	0%
O=C(Nc1cccc(Oc2ccc3nccn3n2)c1)Nc1cccc(C(F)(F)F)c1	0%	14%	12%	0%	24%	0%	0%	7%	29%	0%	97%	0%	10%	24%	0%	27%	0%	8%	0%	0%
Cn1ccc2ncnc(Oc3ccc(NC(=O)Nc4cncc(C(F)(F)F)c4)c(Cl)c3)c21	0%	0%	23%	0%	11%	6%	0%	0%	0%	1%	22%	0%	0%	81%	12%	0%	0%	0%	0%	0%
CC(C)c1nc(-c2cccc(NS(=O)(=O)c3ccccc3)c2)c(-c2ccnc(Nc3ccc4c(c3)CN(C)CC4)n2)s1 [GSK1649598]	0%	31%	0%	14%	3%	0%	52%	77%	17%	99.5%	99.1%	26%	65%	42%	23%	95.1%	1%	0%	81%	0%
COc1cccc(C2=C(Nc3cccc(Cl)c3)C(=O)NC2=O)c1 [SB-341556]	0%	0%	0%	17%	0%	0%	0%	0%	15%	4%	38%	0%	0%	0%	0%	0%	10%	0%	27%	0%
O=C(Nc1cccc(C(F)(F)F)c1)c1cccc(Oc2ccc3nccn3n2)c1	51%	0%	2%	9%	100%	0%	0%	8%	6%	31%	32%	0%	0%	17%	16%	12%	36%	7%	26%	0%
NC(=O)c1ccc(-c2cc3ncnc(SCC(=O)O)c3s2)cc1	0%	0%	8%	0%	0%	0%	0%	34%	9%	0%	38%	0%	0%	0%	0%	39%	0%	6%	28%	12%
Cc1ccn2nc(-c3ccc(F)cc3)c(-c3ccncc3)c2c1.Cl [GW457859]	0%	0%	0%	0%	0%	64%	0%	48%	0%	0%	7%	2%	7%	24%	0%	67%	0%	6%	0%	2%
